Reference: PubChem BioAssay
Values joined by “and” are separate entries in the source; they are usually repeats but may differ in a detail not shown here. Identical values can stand only once. A structure can be active in one record and inactive in another. Active and inactive are the calls of the source. Rule as the data show it: active = fold change permeability below about 0.7 or above about 1.3; inactive = in between.

Assay: modulators of brain endothelial barrier permeability, primary screen, cell-based, FITC-avidin fluorescence, HTS (AID 1963498); also: test concentration not given here
Details: actives lie on both sides

| Compound | fold change permeability |
| --- | --- |
| CC(C(O)c1ccc(O)cc1)N1CCC(Cc2ccccc2)CC1 (stereo not given) | 1.3 (active) |
| NCC(O)c1ccc(O)cc1 (stereo not given) | 0.9 (inactive) |
| CCc1c(C(=O)C(N)=O)c2c(OCC(=O)O)cccc2n1Cc1ccccc1 | 1.1 (inactive) |
| Cc1ncc(CNC(=O)N(CCCl)N=O)c(N)n1 | 0.9 (inactive) |
| CCC1(c2ccc(N)cc2)CCC(=O)NC1=O (stereo not given) | 1 (inactive) |
| COc1ccccc1N1CCNCC1 | 0.9 (inactive) |
| NCCCP(=O)(O)O | 1.3 (active) |
| COc1ccc2[nH]c3c(c2c1)CCNC3 | 1 (inactive) |
| N=C(N)c1ccc(CS(=O)(=O)F)cc1 | 1.2 (inactive) |
| Cc1cccc(C)c1NC(=O)CN1CCCC1=O | 1 (inactive) |
| COc1cc2c(c(OC)c1OC)-c1ccc(SC)c(=O)cc1[C@@H](NC(C)=O)CC2 | 1.7 (active) |
| COc1ccc(C(=O)N2CCCC2=O)cc1 | 1 (inactive) |
| N#CC(C#N)=Cc1ccc(O)c(O)c1 | 1.2 (inactive) |
| CCCCCCCCCCCCCC(=O)O[C@@H]1[C@@H](C)[C@@]2(O)[C@@H](C=C(CO)C[C@]3(O)C(=O)C(C)=C[C@@H]23)[C@@H]2C(C)(C)[C@]12OC(C)=O | 1.1 (inactive) |
| COC(=O)C1=CCCN(C)C1 | 1.2 (inactive) |
| NC1CCc2cc(O)c(O)cc2C1 (stereo not given) | 0.7 (active) |
| COc1ccc(OC)c(C(O)C(C)N)c1 (stereo not given) | 0.8 (inactive) |
| CCCN(CCC)CCc1ccc(O)c(O)c1 | 0.8 (inactive) |
| O=C(O)Cc1cnc[nH]1 | 1 (inactive) |
| CC(C)N(CCC(C(N)=O)(c1ccccc1)c1ccccn1)C(C)C (stereo not given) | 0.9 (inactive) and 1.3 (active) |
